Screens (PubChem)
RAM network inh – inhibitors of the yeast RAM network, primary screen, dse1pr::URA3 reporter, 5-FOA selection | S. cerevisiae dse1pr::URA3 reporter, 5-FOA growth OD615, 2 d; analog-sensitive cbk1-as2 kinase mutant strain | inhibition, % at 50 µM | 190,000 tested, 1.8% active | AID 868, 2007;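 active means inhibition above a set limit, 3 SD over mean compound inhibition, cut at about 8.4% in these data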;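 further: 0% = DMSO-only wells with no growth and 100% = 10 µM 1-NA-PP1 full growth; inhibition rescues growth on 5-FOA so higher OD means more RAM inhibition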
Cl transport mod – KCC2 cotransporter modulators, thallium flux, primary screen, cell-based, HEK293 KCC2, FluoZin-2 fluorescence, MLSMR; Solute carrier family 12 member 5 (Homo sapiens), Q9H2X9; KCC2 cells, thallium flux FluoZin-2 fluorescence; B-score of Tl+ flux slope (higher = more flux/activation; lower = inhibition) at 10 µM; 190,000 tested, 2.2% active; AID 1456, 2008;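 active means thallium flux slope and its plate-corrected score both differing from the plate sample mean at a set confidence after two filtering rounds, in either direction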;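 further: slope of fluorescence scaled to starting intensity during 10 to 20 s after thallium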
S1P4 agonist – S1P4 receptor agonists, primary screen, cell-based. Sphingosine 1-phosphate receptor 4 (Homo sapiens), O95977. S1P4-expressing cell line, agonist reporter assay. activation, % at 4.98 µM. 220,000 tested, 0.35% active. AID 1509, 2009; in the data active means activation above about 11%;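 further: 0% = DMSO vehicle and 100% = reference agonist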
S1P3 antagonist – S1P3 receptor antagonists, primary screen, cell-based. inhibition, % at 4.98 µM. 170,000 tested, 0.27% active. Sphingosine 1-phosphate receptor 3 (Homo sapiens), Q99500. CHO S1P3 NFAT-BLA reporter, FRET fluorescence, antagonist mode. AID 485, 2006;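 active means inhibition above the plate cutoff, the mean inhibition of test wells on that plate plus 3 SD, cut at about 28% in these data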;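 further: cells challenged with S1P at its EC80 of 0.8 µM; blue over green emission ratio from cleaved BLA substrate after 4 h stimulation; 0% = S1P-stimulated wells and 100% = unstimulated DMSO-only wells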
ROMK primary – ROMK potassium channel modulators, primary screen, cell-based, thallium flux, MLSMR library | 130,000 tested, 2% active | ATP-sensitive inward rectifier potassium channel 1 (Homo sapiens), P48048 | Tet-inducible ROMK, thallium flux fluorescence; actives lie on both sides | B-score at 10 µM;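 active means signal ratio slope over the read window, or its plate-corrected B-score, at least 3 SD from the plate mean, either direction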;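 further: B-score of the F/F0 ratio slope over 7 to 12 s after thallium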
Target sequence (P48048 whole entry, looked up): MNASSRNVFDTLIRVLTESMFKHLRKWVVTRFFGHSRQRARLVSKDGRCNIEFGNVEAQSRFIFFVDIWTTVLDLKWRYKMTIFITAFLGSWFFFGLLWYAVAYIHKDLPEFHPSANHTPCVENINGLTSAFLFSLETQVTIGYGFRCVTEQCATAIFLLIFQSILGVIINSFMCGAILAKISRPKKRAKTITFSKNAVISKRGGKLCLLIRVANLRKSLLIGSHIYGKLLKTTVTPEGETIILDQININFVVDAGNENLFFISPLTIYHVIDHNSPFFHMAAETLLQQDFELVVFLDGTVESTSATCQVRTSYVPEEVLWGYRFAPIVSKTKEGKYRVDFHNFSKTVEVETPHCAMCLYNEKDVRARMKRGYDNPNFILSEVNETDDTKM
S1P4 antagonist – S1P4 receptor antagonists, primary screen, cell-based; 220,000 tested, 0.26% active; AID 1510, 2009; inhibition, % at 4.98 µM; S1P4-expressing cells, antagonist mode, reporter read-out; Sphingosine 1-phosphate receptor 4 (Homo sapiens), O95977; in the data active means inhibition above about 29%;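 further: 0% = wells stimulated with agonist and 100% = vehicle wells without agonist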
ROMK hit retest – ROMK channel modulator hit retest, confirmation, cell-based, thallium flux, duplicate, resupplied hits. shares compounds with ROMK primary. fluorescence ratio; active compounds read low. normalized thallium flux (F/F0 slope) at 10 µM. 3,000 tested, 54% active;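 active means Flux at 10 µM at least 3 SD below or above vehicle control mean in one or both replicates; inconclusive means no clear call, values can overlap the other calls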
An asterisk follows results filed as active; i = inactive; ? = inconclusive; . = no result given. Compounds with a hit are over-represented: about 5.1% of the library has one in this group of screens.

SMILES	RAM network inh	Cl transport mod	S1P4 agonist	S1P3 antagonist	ROMK primary	S1P4 antagonist	ROMK hit retest
Cc1ccc(NC(=O)c2nc[nH]c2C(=O)NCC(=O)OC(C)(C)C)cc1	.	0.024	.	.	.	.	.
Cc1ccc2c(C(=O)CNc3nncs3)c(C)[nH]c2c1	.	0.17	-1	4	.	4	.
COc1ccc(N2C(=O)CC2(/C=C/c2ccccc2OC)C(=O)NC2CCCC2)cc1 (stereo not given)	4	-0.98	0	.	-4.7*	-5	0.054*
Cc1ccc([C@@H]2C3COCC=C3C(C#N)=C(N)C2(C#N)C#N)o1 (stereo not given in full)	1	.	1	0	-4.5*	3	0.046*
CC1C(=O)C(C)C(c2ccc([N+](=O)[O-])cc2)NC1c1ccc([N+](=O)[O-])cc1 (stereo not given)	0	0.43	0	-10	0.47	7	.
CCOC(=O)COc1c(Br)cc(/C=C2\SC(=O)N(CC(=O)N3CCCC3)C2=O)cc1OC	11*	-0.0045	-1	.	-4.7*	6	0.057*
COc1ccccc1Nc1n[nH]c(=S)s1	1	-1.8	3	10	-0.0083	-20	.
CCCCCCc1ccc(-c2ncc(N)cn2)cc1	1	-0.55	0	37	-4.3*	-5	0.081
Cc1ccc(N2C(=O)[C@@H]3C(c4cccnc4)=NO[C@@H]3C2=O)cc1	.	-0.79	-2	-10	.	-13	0.087
Cc1ccc(C(=O)Nc2nnc(COc3ccccc3)s2)cc1	7	0.028	-1	-3	0.017	-15	.
Cc1ccc(C(C(=O)NCc2ccco2)N(C(=O)CNC(=O)c2cccs2)c2c(C)cc(C)cc2C)cc1 (stereo not given)	3	.	-1	.	.	1	.
CCCC(=O)Nc1ccc2oc(-c3ccncc3)nc2c1	2	-0.31	0	-30	0.93	-12	.
CCN(CC)S(=O)(=O)c1ccc(OC)c(NC(=S)Nc2cc(C)ccc2C)c1	2	0.86	-2	-30	-0.2	-2	.
Cc1ccccc1NC(=O)N1C2CCCC1CC(NC(=O)C1CC1)C2 (stereo not given)	-1	1.6	6	-26	.	-10	.
Cc1cc(=O)[nH]c2c1c(C)nn2C1CCOC(C)(C)C1 (stereo not given)	0	-0.73	-1	.	.	-6	.
CSc1ccccc1NC(=O)c1ccc(Br)o1	0	-0.0059	-2	.	0.23	-14	.
C=CCc1cccc(CNc2c(C)cc(C)cc2C)c1O	1	0.48	1	-7	0.67	14	.
COC(=O)/C=C1\SC(=NC(=O)c2cccc(Cl)c2)NC1=O	1	1.6	0	.	.	5	0.052*
COc1ccc(N(C(=O)/C=C/C(=O)Nc2cc(C)on2)C(C(=O)NC2CCCC2)c2ccccc2C)cc1 (stereo not given)	-1	0.044	-4	-28	-6.4*	5	0.057*
O=C(COc1ccccc1F)N1c2ccccc2CCc2ccccc21	3	-0.83	3	9	.	-17	.
C/C(Cl)=C\Cn1c(N2CCCC2)nc2c1c(=O)[nH]c(=O)n2C	-1	.	0	5	.	-10	0.076
CCOC(=O)Cc1csc(Nc2ccc(Cl)cc2)n1	1	-0.51	0	1	0.032	-3	.
O=C(CSc1cn(Cc2ccccc2)c2ccccc12)NCc1ccc(F)cc1	7	0.56	1	-10	0.35	5	.
CCC1Oc2ccc(C)cc2N(CC(=O)NCCN2C(C)CCCC2C)C1=O (stereo not given)	0	0.16	1	-8	-0.068	-12	.
O=[N+]([O-])c1c(Nc2ccccn2)cc(Cl)c2nonc12	.	-1.9	1	28	-8.6*	-1	0.043*
SMILES	RAM network inh	Cl transport mod	S1P4 agonist	S1P3 antagonist	ROMK primary	S1P4 antagonist	ROMK hit retest
CC(C)=CCC/C(C)=C/CCC(C)NCCN1CCNCC1 (stereo not given)	0	.	0	-13	-3.3*	12	0.054*
CC(=O)Nc1ccc(NC(=O)Cn2cnc3c(cnn3C(C)(C)C)c2=O)cc1	1	-0.1	0	2	0.0017	-1	.
CC12CC3(C)CC(C)(C1)CC(C(=O)NC(=S)NC(C)(C)C)(C2)C3	5	-0.74	0	2	2.5*	-7	?
COc1ccc(-c2c[n+]3c4n2CCCCC4=C(c2ccc(Br)cc2)C3)cc1	-1	.	1	.	-4.6*	-22	0.052*
O=C1c2cccc(Cl)c2C(=O)c2c1cccc2N1CCCC1	.	.	3	.	.	-4	.
O=C(NCC1CCCO1)C1CCCN(c2ncccn2)C1 (stereo not given)	1	0.44	0	-29	.	-6	0.076
CCOC(=O)c1cc(CC)sc1NC(=O)c1ccc(N2C(=O)CCC2=O)cc1	3	.	-2	.	.	-19	.
COc1ccc(CCNC(=O)COC(=O)c2ccc(N3CCCC3=O)cc2)cc1	0	0.14	0	-7	1.4*	-1	0.071
N#CC1=C(N)Oc2c(ccc3cccnc23)C1c1cccnc1 (stereo not given)	2	-0.39	0	.	3.6*	-8	?
CCOCCCNC(=O)c1ccc2c(c1)N=C(CC)c1cc(Br)ccc1S2	3	-0.75	-2	19	4.1*	20	0.084
CSc1nc2c(c(=O)[nH]c(=O)n2C)n1C/C=C(\C)Cl	0	0.66	0	6	.	-12	.
O=c1[nH]c(NCCCO)nc2c1C1(CCCC1)Cc1ccccc1-2	-1	-1.4	1	-18	-3.4*	-19	0.057*
O=C(Nc1ccc2oc(=O)ccc2c1)c1cc([N+](=O)[O-])ccc1N1CCOCC1	7	-0.63	-1	-8	-7.3*	-20	0.031*
COc1cccc(N2CCN(c3ncnc4c3cnn4-c3ccc(C)cc3C)CC2)c1	6	-1.3	-3	19	.	-30	0.071
Cc1cnc(CN(C)C(=O)c2cc(COc3c(F)cccc3F)on2)[nH]1	3	.	1	9	0.3	-8	.
Cc1ccc2nc(NC(=O)C(NS(=O)(=O)c3cccc4nsnc34)C(C)C)sc2c1 (stereo not given)	1	-0.028	-1	.	.	-11	0.062*
Cc1cc(C)nc(NS(=O)(=O)c2ccc(NC(=O)c3cccs3)cc2)n1	2	0.52	1	.	1.5	3	.
CSc1ccccc1NC(=O)CN1CCN(Cc2ccccc2)CC1	0	0.3	-1	-10	-3.1*	-9	0.072
CCOc1ccccc1NC(=O)C(NCC1(N2CCCCC2)CCCCC1)c1ccccc1 (stereo not given)	2	-0.95	1	-6	-3.4*	-2	0.064*
